Survival data for 53 molecules are collected here from PubChem BioAssay AID463173 (ICCB-Longwood Screening Facility, Harvard Medical School, 2010).

SMILES strings stand for the structures. Out of some 52,000 compounds screened, about 4,300 (8.3%) were called active. Rule as the data show it: active = survival mostly below about 52% (no sharp cut-off); inactive = mostly above about 56%. The entries come from a sample that favours actives as a whole.

In this test the test system is DeltatarO mutant. Kind of test: S. aureus survival, RN4220 and DeltatarO strains – OD600, teichoic acid synthesis inhibitors, primary screen (AID 463173). As to conditions: S. aureus RN4220 wild type/DeltatarO growth, OD600, 18 h, hits give low values, screened at 18.75 µg/mL (by protocol).
Take `Cc1cc2oc(C(=O)N(Cc3ccc(N(C)C)cc3)Cc3ccco3)c(C)c2cc1Cl`: the survival was 84% (inactive).
Regarding `COc1ccc(-c2nn(C)c3sc(C(=O)N4CCN(c5cccc(C)c5C)CC4)cc23)cc1OC`, the survival was 75% (inactive).
With `COc1cccc(Nc2cc(-c3ccccc3)nc(C)n2)c1`, the survival is 37% (active).
With `COc1ccccc1CCNC(=O)C(=O)NCC(c1ccco1)S(=O)(=O)c1ccccc1` (stereo not drawn), the survival was 77% (inactive).
Take `CCOc1ccccc1NC(=O)Cn1c(=O)n(CC(=O)NCc2ccccc2Cl)c(=O)c2sccc21`: the survival was 154% (inactive).
Take `COC(=O)c1cc(NC(=O)[C@H](CCS(C)(=O)=O)N2Cc3ccccc3C2=O)cc(C(=O)OC)c1`: the survival is 86% (inactive).
With `COc1cc(C(=O)NCC(c2cccnc2)N2CCc3ccccc32)cc(OC)c1OC` (stereo not drawn), the survival was 44% (active).
As for `Cc1nc(-c2ccccc2)sc1-c1ccc(SCC(=O)NCc2ccc(Cl)cc2)nn1`, the survival was 52% (inactive).
With `Cc1cc(C)c2c(=O)c3c(oc2c1)C(=O)N(Cc1ccco1)C3c1ccccc1F` (stereo not drawn), the survival is 106% (inactive).
For `Cc1ccccc1Cn1c(=O)n(CC2CCC(C(=O)N3CCC(C)CC3)CC2)c(=O)c2sccc21` (stereo not drawn), the survival was 73% (inactive).
With `Cc1ccc2c(=O)cc(C(=O)Nc3sc4c(c3C(=O)NCc3ccco3)CCCC4)oc2c1C`, the survival is 80% (inactive).
Regarding `CCOC(=O)c1ccccc1NC(=O)COc1ccccc1-c1nnc(-c2ccccc2)o1`, the survival is 49% (inactive).
The figure for `Cc1ccc(-c2onc(C)c2C)cc1S(=O)(=O)N1c2ccccc2CC1C` (stereo not drawn) is 79% (inactive); for `Cc1oc2ncnc(N3CCOCC3)c2c1C(=O)Nc1ccc(Br)cc1F` it is 135% (inactive); for `COc1ccc(Cl)cc1C(=O)N1CCCC1` it is 100% (inactive).
On to `Cc1ccc(NC(=O)c2c(NC(=O)c3ccccc3)sc3c2CCC3)cc1`, for which the survival was 76% (inactive).
In the case of `CCN(CC)C(=O)C1CCN(Cc2cccc(OC)c2OC)CC1`, the survival was 99% (inactive).
Turning to `COc1ccc(Cl)cc1Nc1ccc2cc(S(=O)(=O)N3CCCCC3)ccc2n1`, the survival is 83% (inactive).
Take `COC(=O)c1ccc(NC(=O)c2cc3cc(C)ccc3n2C)cc1`: the survival was 66% (inactive).
For the molecule `O=C(COc1ccccc1F)Nc1ccc(Cl)c(-c2nc3ccccc3[nH]2)c1`, the survival was 33% (active).
The figure for `CCc1ccc(NC(=O)Cn2nc(C(F)(F)F)c3c2CCCC3)cc1` is 94% (inactive); for `CCn1cc(/C=C(\NC(=O)c2ccc(OC)cc2)C(=O)NCCCn2ccnc2)c2ccccc21` it is 108% (inactive).
Take `COc1ccc2sc(C)[n+](CCO)c2c1`: the survival was 81% (inactive).
The figure for `COC(=O)c1c(NC(=O)COc2ccc(Cl)cc2C)sc2c1CCCCC2` is 68% (inactive); for `COc1ccc(CCNC(=O)c2cc(C)nc3c2c(C)nn3-c2ccccc2)cc1OC` it is 92% (inactive); for `O=C(Nc1nnc(S(=O)(=O)N2CCOCC2)s1)c1ccccc1Cl` it is 79% (inactive).
On to `COc1ccccc1C(=O)N1c2ccccc2C(C)(c2ccc(Cl)cc2)CC1(C)C` (stereo not drawn), for which the survival was 0% (active).
For the molecule `COc1cc2c(cc1OC)C(c1ccc(Cl)cc1)N(c1ccc(C)c(F)c1)C(=O)C2` (stereo not drawn), the survival is 42% (active).
As for `Cc1nn2cc(-c3ccc(OC(C)C)cc3)nc2s1`, the survival is 84% (inactive).
For `COc1ccc(-n2c(=O)c3c4c(sc3n(Cc3ccccc3C)c2=O)CCCC4)c(OC)c1` the value was 64% (inactive); for `CCOc1ccc(-c2cc3c(=O)n(CC(=O)NCc4ccccc4)ccn3n2)cc1`, 83% (inactive); for `Cc1ccc(NC(=O)CSc2nnc3scc(-c4ccc(Cl)cc4)n23)cc1`, 49% (inactive).
For `Cc1nc(N2CCCC2)c2c(C(=O)N3CCN(c4cc(Cl)ccc4C)CC3)c(C)oc2n1`, the survival is 102% (inactive).
The figure for `C=CCc1c(C)[nH]c2ccccc2c1=O` is 98% (inactive).
The figure for `CC1=C(C(=O)Nc2cccc(C(F)(F)F)c2)C2(CCN(C(C)C)CC2)OC1=O` is 84% (inactive); for `O=c1ccc2cc(S(=O)(=O)Nc3ccc(OC(F)(F)F)cc3)ccc2[nH]1` it is 91% (inactive); for `Cc1ccc(Cn2c(=O)n(Cc3ccccc3Cl)c(=O)c3ccccc32)cc1` it is 48% (active).
For `COc1ccccc1C(=O)Nc1cc(-c2cccc(Br)c2)nn1-c1ccccc1` the value was 115% (inactive).
For the molecule `O=C(Nc1cccnc1)c1cccc(C(=O)Nc2cccnc2)c1`, the survival is 79% (inactive).
The figure for `COc1ccc(-c2nc3ccccc3s2)cc1NC(=O)COc1ccc(C)cc1` is 129% (inactive).
In the case of `Cc1ccc(-n2cnc3cc(C(=O)NCc4ccccc4Cl)ccc32)c(C)c1`, the survival is 37% (active).
As to `COc1ccc(-c2ccnc3c(-c4ccc(F)cc4)c(C)nn23)cc1OC`, the survival is 88% (inactive).
The figure for `COc1ccc(-n2c(C)nc3c(cnn3-c3ccc(F)cc3)c2=O)cc1` is 73% (inactive); for `O=C(NCCCN1CCCCCC1)c1ccc2c(c1)sc1nc(-c3ccccc3)cn12` it is 44% (active).
As for `COc1ccc(Br)cc1CNC(=O)CSc1n[nH]c(-c2ccccc2)n1`, the survival was 73% (inactive).
Turning to `O=C(Nc1cc(-c2nc3ccccc3o2)ccc1Cl)c1ccc(Br)o1`, the survival was 54% (active).
Take `Cc1ccc(C(=O)N(Cc2ccco2)Cc2ccco2)cc1`: the survival is 61% (inactive).
For `COc1ccc(CNC(=O)c2nc(SCc3ccc(C)cc3)ncc2Cl)cc1`, the survival is 67% (inactive).
Regarding `CCc1ccc(CNc2ccc3c(c2)ncn3C(C)(C)C)cc1`, the survival was -16% (active).
`CCOC(=O)c1c(C)[nH]c(CCC(=O)NCc2cc(Br)ccc2OC)c1C`: the survival is 115% (inactive).
Consider `Cc1ccc2cc3cc(C(=O)N(C)c4ccccc4C)oc3nc2c1`, for which the survival is 53% (active).
For the molecule `Cc1ccc(-c2nc(CNC(=O)Nc3ccccc3)c(C)o2)cc1`, the survival is 71% (inactive).
As to `Cc1ccccc1CNC(=O)c1cc2cc(S(=O)(=O)N3CCCCC3)ccc2n1C`, the survival is 102% (inactive).
